HT1080NT lethal: kills 2HG-producing HT-1080-NT fibrosarcoma cells; Potency, µM (top dose mostly 46.1 µM), most hits filed as cytotoxic; HT-1080-NT fibrosarcoma viability, CellTiter-Glo ATP luminescence, 48 h; 360,000 compounds, 1.6% hits;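 note: NT is the 2HG producing partner of a matched IDH1 knockdown line; nearly all actives have a fitted effect of over 55% in size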
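Fibrosarcoma NT cells, 750 per well in 5% FBS RPMI, were exposed to compound for 48 hours. Viability: CellTiter-Glo luminescence.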
TDP1 cell noCPT: qHTS for Inhibitors of human tyrosyl-DNA phosphodiesterase 1 (TDP1): qHTS in cells in absence of CPT; DT40 Tdp1-/- hTDP1 cells, no CPT, ATP luminescence, 48 h; Potency, µM (series often up to 46.2 µM), actives largely listed as inhibitors; 420,000 compounds, 15% hits; note: nearly all actives have a fitted effect of over 55% in size
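Compound effects on proliferation are scored in DT40 Tdp1-/-;hTDP1 cells in the absence of CPT. ATP levels (CellTiter-Glo luminescence) are recorded after a ≥48 hr, 37 °C incubation.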
HT1080 IDH1KD tx: toxicity to HT-1080 IDH1 knockdown cells (counter line); HT-1080 IDH1 knockdown viability, ATP luminescence, 48 h; Potency, µM (highest dose often 46.1 µM), actives largely listed as cytotoxic; 360,000 compounds, 2% hits; AID 686971
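Knockdown cells (IDH1KD HT-1080) received compounds 2 h after plating at 750 cells/well and were kept 48 h at 37 °C in 5% FBS RPMI. A CellTiter-Glo luminescence read gave % activity for curve fitting.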
IL1B secr inh: inflammasome signaling inhibition, IL-1 beta readout | activity change, % at 57.5 µM | THP-1 LPS/ATP IL-1B secretion, AlphaLISA, 16 h; hits give low values | 360,000 compounds, 4.7% hits; in the data active = activity change below about -50%; inconclusive = mostly about -30% to -49%
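Secreted IL-1B measured by AlphaLISA bead assay after 16 h compound exposure of THP-1 cells; compounds (final up to 57.5 uM) added 1 h before LPS (250 ng/mL) and ATP (1.25 mM) stimulation; lower signal means less secretion.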
DT40 TDP1 CPT: growth inhibition of DT40 Tdp1-/-;hTDP1 cells with camptothecin (screen for TDP1 inhibitors) | chicken DT40 Tdp1-/-;hTDP1 cells + 20 nM CPT, ATP luminescence, 48 h | Potency, µM (series often up to 46.2 µM), hits mostly inhibitors | 420,000 compounds, 12% hits; note: nearly all actives have a fitted effect of over 55% in size
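Chicken DT40 Tdp1-/- cells stably complemented with human TDP1 were seeded at 400 cells/well in medium containing 20 nM camptothecin, exposed to pin-transferred compounds, and grown at 37 °C for at least 48 hr. Viability was read as ATP luminescence.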
Numbers stand for hits; . = inactive; ? = inconclusive; / = not tested or not shown. In the library only some 19% were active in any assay of this set; here they are far more common. Unless noted, calls come from the whole dose curve; as a rule, active = well fitted curve in the direction sought with a large enough effect; inconclusive = small, poorly fitted or top-dose-only effect, or another doubt; inactive = no such curve, though single readings can be large; an effect the other way counts as inactive or inconclusive.

SMILES	HT1080NT lethal	TDP1 cell noCPT	HT1080 IDH1KD tx	IL1B secr inh	DT40 TDP1 CPT
CN(C(=O)c1cccc(NC(=O)Cc2cccc(NC(=O)C3CCCN(C(=O)CCc4ccccc4)C3)c2)c1)C1CCC1 (configuration not stated)	.	21µM	.	.	?
O=C(Nc1ccccn1)C1CCN(C(=O)c2ccc(Cl)cc2)CC1	.	.	.	.	.
c1coc(-c2cc3nc(NCc4ccc5c(c4)OCO5)ccn3n2)c1	.	.	.	.	?
Cc1cc(Cl)ccc1NNC(=O)CCc1ccccc1	?	.	?	.	.
Cc1onc(-c2ccccc2)c1C(=O)OCC(=O)c1ccc(F)cc1	.	23µM	.	.	?
O=C(COC(=O)c1cc(S(=O)(=O)N2CCOCC2)c(Cl)cc1Cl)c1ccc[nH]1	.	.	.	-99.1	.
COc1cc2nc(SCc3ccc(Cl)cc3Cl)n(Cc3cccs3)c(=N)c2cc1OC	.	?	.	?	?
COc1ccc(C(=O)NNC(=O)c2ccc3ccccc3n2)cc1	.	4.1µM	?	-98	16µM
Cc1ccccc1CNc1ncnc2cc(Cl)ccc12	?	?	?	.	.
CCC(Oc1ccccc1)C(=O)Nc1cc(C(F)(F)F)ccc1N1CCOCC1 (configuration not stated)	.	.	.	.	.
CCOC(=O)C1(CCOc2ccccc2)CCN(Cc2cccc(F)c2)CC1	.	5.8µM	.	?	16µM
O=C(NCc1cccc(F)c1)c1cccc2c1C(=O)c1ccc(N3CCC(Cc4ccccc4)CC3)cc1S2(=O)=O	.	?	.	.	.
Cc1cnc(CNc2cc(-c3ccc4c(c3)OCO4)ncn2)cn1	/	.	/	/	.
CN(C(=O)CSc1nc2ccc(NC(=O)c3ccccc3F)cc2s1)c1ccccc1	/	9.2µM	/	/	15µM
OC(CN1CCN(C(c2ccccc2)c2ccccc2)CC1)c1ccccc1 (configuration not stated)	.	?	.	.	?
Cc1c(NC(=O)CC2CC(C)OC2=O)c(=O)n(-c2ccccc2)n1C (configuration not stated)	.	.	.	.	.
COc1ccc(C2c3ccc4ccccc4c3Oc3ncn(CCCO)c(=N)c32)cc1OC (configuration not stated)	7.31µM	20.6µM	5.17µM	-55.5	?
CCOc1ccc(CCN2C(=O)C(=O)N([C@@H](CC(C)C)CN3CCC[C@H]3CN3C(=O)C(=O)NC[C@@H]3Cc3ccc(O)cc3)C[C@@H]2Cc2ccccc2)cc1	.	16.4µM	?	.	?
O=S(=O)(Nc1ccc2c(c1)OCCO2)c1ccc(F)c(F)c1	.	?	.	.	.
COc1cccc(-c2c(C(=O)N/N=C/c3ccco3)nnn2-c2nonc2N)c1	.	.	.	?	.
CCOc1cc(/C=N/NC(=O)Cc2ccc(C(F)(F)F)cc2[N+](=O)[O-])ccc1O	.	.	.	.	.
OCCNc1ncnc2c1ncn2[C@H]1CN(Cc2ccc(Cl)cc2)C[C@@H](CO)O1	.	?	.	.	.
CCN(CC)S(=O)(=O)c1ccc(N2CCN(S(=O)(=O)c3ccc4c(c3)OCCO4)CC2)nc1	.	?	.	.	21µM
CCN(CC)S(=O)(=O)c1ccc(=O)n(CC(=O)N2Cc3ccccc3CC2C(N)=O)c1 (configuration not stated)	.	.	.	.	.
COc1ccc(CNC(=O)C2CCC(CNS(=O)(=O)c3ccccc3)CC2)cc1 (configuration not stated)	.	.	.	.	.
SMILES	HT1080NT lethal	TDP1 cell noCPT	HT1080 IDH1KD tx	IL1B secr inh	DT40 TDP1 CPT
Cc1cc2c(cc1C)CN(c1ccccc1)C2	.	?	.	.	.
CCn1c(=O)c(CCC(=O)NCCN2CCOCC2)c(C)c2c(C)nn(-c3ccccc3)c21	.	?	.	.	21µM
COc1ccc(CNC(=O)Cn2ncc3c([nH]c4ccccc43)c2=O)cc1	/	?	/	/	.
Cc1cc(NC(=O)C2CCN(S(=O)(=O)c3cnc[nH]3)CC2)ccc1Br	.	?	.	-57	.
COc1ccccc1N1CCN(C2CCN(S(=O)(=O)c3ccc4ccccc4c3)CC2)CC1	.	?	.	-62.4	?
CCCCN(C)C(=O)c1sc(=O)n(CC(=O)c2ccccc2OC)c1C	.	?	.	.	?
O=C1CC(=C2c3ccccc3-c3ccccc32)C(=O)N1CCCCN1CCN(c2ccccc2)CC1	?	16.4µM	?	.	18.4µM
O=C(Nc1ccc(Cl)cc1)C1CCCCN1S(=O)(=O)c1ccccc1 (configuration not stated)	?	7.3µM	?	.	?
Cc1ccc(NS(=O)(=O)c2ccc(C(=O)N3CC(C)CC(C)C3)cc2)cc1 (configuration not stated)	.	16.4µM	.	.	20.6µM
COc1ccc(-c2nc(CN3CCC(C(=O)NCCCN4CCN(c5ccccc5F)CC4)CC3)c(C)o2)cc1OC	/	1.16µM	/	/	?
CC1=C(C(=O)N(C)C)CC(CC(=O)NC(c2ccccc2)c2ccccc2)C(=O)N1CCCN1CCCC1=O (configuration not stated)	.	.	.	.	.
Cc1cc(C(=O)N/N=C/c2cc(Br)cc(Br)c2OC(=O)c2cccc(F)c2)n[nH]1	.	5.8µM	.	.	5.8µM
O=C(NCc1ccccc1Cl)C1CCN(S(=O)(=O)c2ccc(N3CCCC3=O)cc2)CC1	.	?	.	.	16µM
CC(=O)c1c(C)[nH]c(C(=O)Nc2ccc(C)cc2Br)c1C	.	?	.	.	.
CNC1CCC(c2ccc(Cl)c(Cl)c2)c2ccccc21 (configuration not stated)	/	18.4µM	/	/	14.6µM
